A selection: hits, their analogues and other compounds. The true share with any hit is near 19%.
IL-1B inflam inh: inflammasome signaling inhibition, IL-1 beta readout | 360,000 tested, 4.7% active | THP-1 LPS/ATP IL-1B secretion, AlphaLISA, 16 h; hits give low values | AID 743279 | activity change, % at 57.5 µM; in the data active means activity change below about -50%; inconclusive means mostly about -30% to -49%
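THP-1 cells pretreated 1 hr with compounds (up to 57.5 uM final), then stimulated with LPS (250 ng/mL final) plus ATP (1.25 mM final); secreted IL-1B measured by AlphaLISA after 16 hr, decreased signal indicating inhibition.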
HT1080-NT tox: kills 2HG-producing HT-1080-NT fibrosarcoma cells; AID 686970; HT-1080-NT fibrosarcoma viability, CellTiter-Glo ATP luminescence, 48 h; 360,000 tested, 1.6% active; Potency, µM (doses to about 46.1 µM), for the others: at the highest dose activity, negative = less viability, hits mostly cytotoxic;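 further: NT is the 2HG producing partner of a matched IDH1 knockdown line; potency means the concentration at half of the fitted maximal effect; 0% = DMSO-treated cells and -100% = media-only wells without cells; nearly all actives have a fitted effect of over 55% in size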
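Toxicity toward the 2HG-producing NT line was scored as %Activity, normalised to DMSO and no-cell wells, from CellTiter-Glo luminescence after 48 hours' treatment.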
TDP1 cell CPT: DT40-hTDP1 cell growth loss with CPT; chicken DT40 Tdp1-/-;hTDP1 cells + 20 nM CPT, ATP luminescence, 48 h; Potency, µM (doses to about 46.2 µM), without a hit: at the top dose activity change, negative = growth inhibition, most hits filed as inhibitors; 420,000 tested, 12% active; further: potency means the concentration at half of the fitted maximal effect; nearly all actives have a fitted effect of over 55% in size
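Chicken DT40 Tdp1-/- cells complemented with human TDP1, 400 cells/well, exposed to compounds plus 20 nM camptothecin for at least 48 h at 37 C; viability read as ATP content by CellTiter-Glo luminescence.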
TDP1 cell noCPT: qHTS for Inhibitors of human tyrosyl-DNA phosphodiesterase 1 (TDP1): qHTS in cells in absence of CPT; DT40 Tdp1-/- hTDP1 cells, no CPT, ATP luminescence, 48 h; Potency, µM (top dose mostly 46.2 µM), without a hit: at the highest dose activity change, negative = growth inhibition, usual class: inhibitors; 420,000 tested, 15% active; AID 686978, 2013; further: potency means the concentration at half of the fitted maximal effect; nearly all actives have a fitted effect of over 55% in size
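Compound effects on proliferation are scored in DT40 Tdp1-/-;hTDP1 cells in the absence of CPT. ATP levels (CellTiter-Glo luminescence) are recorded after a ≥48 hr, 37 °C incubation.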
HT1080 IDH1KD tx: HT-1080 IDH1 knockdown cell toxicity (counter line). Potency, µM (doses to about 46.1 µM), for the others: at the top dose activity, negative = toxicity, actives largely listed as cytotoxic. HT-1080 IDH1 knockdown viability, ATP luminescence, 48 h. 360,000 tested, 2% active;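 further: potency means the concentration at half of the fitted maximal effect; 0% = DMSO wells and -100% = cell-free medium wells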
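CellTiter-Glo luminescence after 48 h compound exposure at 37 degrees C of IDH1-knockdown HT-1080 cells in 5% FBS RPMI. %Activity scaled between DMSO wells and cell-free media wells, with curves fitted and assigned curve classes.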
* marks the source's active call; other numbers are inactive results; u = inconclusive; x = not tested or not shown. Unless noted, the call rests on the fitted dose curve; in most records, active means well fitted curve in the direction sought with a large enough effect; inconclusive means small, poorly fitted or top-dose-only effect, or another doubt; inactive means no such curve, though single readings can be large; an effect the other way counts as inactive or inconclusive. Unless noted, on the % scale 0 is the no-effect control and ±100 the full control effect.

SMILES	IL-1B inflam inh	HT1080-NT tox	TDP1 cell CPT	TDP1 cell noCPT	HT1080 IDH1KD tx
CC(C)C1N(S(=O)(=O)c2ccccc2)CCN1S(=O)(=O)c1ccccc1	-3.5	-1.5%	u	u	-2.1%
Cc1nc2nc(SCC(=O)c3cccc([N+](=O)[O-])c3)[nH]c2cc1Br	3.4	-1.9%	u	18.4µM*	-12.3%
NC(=O)c1cccn1Cc1ccccc1Cl	0.8	4.4%	u	u	-3.3%
CN1CCN(C(=O)C2=C[C@@H](c3ccc(Br)cc3)C[C@@H](OCc3ccc(CO)cc3)O2)CC1	-6.8	-6.6%	u	u	-0.7%
O=C(NCc1ccccc1)C(c1ccc(-c2ccccc2)cc1)n1c(=O)c(-c2cc3ccccc3[nH]2)nc2ccccc21 (stereo not drawn)	43.8	12.6%	u	14.6µM*	8.4%
c1ccc2cc(CNCc3cccc4ccccc34)ccc2c1	u	u	u	u	23.1µM*
CC/C(=C/c1ccccc1)c1cc(Oc2ccccc2)cc2oc3ccccc3c12	x	x	-10.2%	-17.4%	x
Cc1ccc2c(c1)C=CC(C#N)N2C(=O)c1ccccc1 (stereo not drawn)	53.3	1.64µM*	1.64µM*	1.84µM*	1.46µM*
CCCCNC(=S)N/N=C/c1cc(C)ccc1C	16.1	-7.2%	5.17µM*	6.51µM*	-3.9%
Cc1ccc(CNc2ccc3c(c2)OCO3)cc1	-93.2*	u	u	20.6µM*	u
CCCOc1cc(N(CC)CC)ccc1/C=C(/C#N)c1nc2ccc(C)cc2[nH]1	-1.9	-11.8%	20.6µM*	13µM*	u
Nc1nc(Nc2ccc(Cl)cc2)nc(NCc2ccco2)c1[N+](=O)[O-]	-2.9	u	u	u	18.4µM*
COc1ccc(/C=N/NC(=O)c2c(-c3ccccc3)noc2C)cc1	-0.1	5.5%	1.3%	-1.4%	5.9%
Cc1c(C(=O)NCc2ccc(Cl)c(Cl)c2)sc(=O)n1Cc1ccc(S(C)(=O)=O)cc1	u	-26.2%	u	18.4µM*	-25.1%
CC12CCC(=O)C=C1CCC1C2CCC2(C)C(C(=O)CO)CC(O)C12 (stereo not drawn)	-8.2	6.8%	5.3%	1.3%	26.9%
COc1ccc(C(=O)N/C(=C\c2ccc(Cl)cc2)C(=O)NCc2ccncc2)cc1	u	5.1%	-28.3%	-28.0%	-3.4%
Cc1oc(-c2cccs2)nc1CN1CCN(C(C)C)C(CCO)C1 (stereo not drawn)	15.8	5.5%	-2.5%	5.1%	19.5%
Cc1ccc(Cn2c(=O)n(Cc3ccccc3Cl)c(=O)c3ccccc32)cc1	x	x	2.9%	3.2%	x
COc1ccc(OC)c(S(=O)(=O)NC2CCCCNC2=O)c1 (stereo not drawn)	-29.7	0.2%	-4.6%	0.3%	13.4%
O=C(O)/C(=C\c1ccc2ccccc2c1)c1cccc2ccccc12	-0.7	1.6%	-8.5%	-12.7%	-8.9%
CC[C@]12c3[nH]c4ccc(OC)cc4c3CCN1C(=O)C(CC(=O)NCCN1CCOCC1)C[C@@H]2C(=O)N1CCN(C(=O)c2ccco2)CC1 (stereo partly drawn)	0.8	0.6%	6.7%	15.5%	3.1%
CCCNC(=O)C1CCN(Cc2cc3ccccc3n2Cc2ccccc2)CC1	x	x	u	18.4µM*	x
COCc1cc(C)nc(SCC(=O)Nc2ccc(N3CCOCC3)cc2)c1C#N	-0.5	9.5%	-7.0%	-9.6%	6.3%
COc1ccc(C(=O)c2c(C(F)(F)F)oc3c2C(=O)c2ccccc2C3=O)cc1OC	u	9.2µM*	2.31µM*	5.8µM*	u
CN(Cc1ccc(Cl)s1)C(=O)CNC(=O)CNC(=O)c1ccc(Cl)cc1Cl	u	0.7%	-13.7%	-1.7%	-1.4%
